CYP2C9 act = activators of human CYP2C9. P11712. recombinant CYP2C9, luciferin-H conversion, luminescence; active compounds read high; factor 1 = untreated enzyme, 0 = blocked. activation factor at 5 µM. hit rate 1.4% among 96,000;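 active = activation factor of 2 or more for CYP2C9 at a 5 µM dose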
Target sequence (P11712 whole entry, looked up): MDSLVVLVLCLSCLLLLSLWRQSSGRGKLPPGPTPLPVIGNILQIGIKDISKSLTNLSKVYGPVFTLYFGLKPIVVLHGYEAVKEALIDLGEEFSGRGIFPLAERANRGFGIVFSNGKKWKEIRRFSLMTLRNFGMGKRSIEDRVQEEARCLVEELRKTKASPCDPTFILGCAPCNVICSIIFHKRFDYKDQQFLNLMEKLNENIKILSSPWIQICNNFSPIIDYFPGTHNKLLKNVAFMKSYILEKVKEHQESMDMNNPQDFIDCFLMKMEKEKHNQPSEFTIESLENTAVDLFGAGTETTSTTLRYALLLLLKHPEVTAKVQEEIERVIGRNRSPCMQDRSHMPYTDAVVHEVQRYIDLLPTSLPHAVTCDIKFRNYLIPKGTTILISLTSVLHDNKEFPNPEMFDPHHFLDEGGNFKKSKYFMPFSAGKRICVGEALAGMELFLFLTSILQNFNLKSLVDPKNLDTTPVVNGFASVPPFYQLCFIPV
CYP2C19 inhib = human CYP2C19 inhibition. AID 778. inhibition, % at 5 µM. CYP2C19 Supersomes, luciferin-H EGE luminescence, 30 min. hit rate 21% among 96,000. P33261;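 active = CYP2C19 inhibition above a set limit at 5 µM in the primary screen, cut at about 50% in these data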
CYP2C9 inh = blocks human cytochrome P450 2C9; hit rate 20% among 96,000; CYP2C9 Supersomes, luciferin-H conversion, luminescence; P11712; inhibition, % at 5 µM;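 active = blocking of liver enzyme CYP2C9 beyond about 50% at 5 µM, limit read from the data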
CYP2C19 activ = increases human CYP2C19 enzyme activity; P33261; activation factor at 5 µM; recombinant CYP2C19, luciferin-H EGE luminescence; active compounds read high; 0 = fully inhibited enzyme, 1 = untreated enzyme; 96,000 tested, under 10 active;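 active = activation factor of at least 2 at 5 µM in the primary screen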
PLAP act = human PLAP activation. P05187. purified PLAP enzyme, luminescent substrate read-out; active compounds read high. activation fold at 20 µM. hit rate 1.2% among 96,000; in the data active = activation fold above about 2
Of the large screens only hits and unclear results are named; the others gave an inactive call. This is a sample that favours compounds with a hit; in the whole collection about 31% have one here.

COc1ccc2[nH]c(=O)c(CN(C(=O)c3ccncc3)C(C)(C)C)cc2c1	none
CCCn1nnnc1NC(=O)c1cccs1	none
COC(=O)[C@H](Cc1ccccc1)NC(=O)Nc1ccc(C)cc1	CYP2C19 inhib 65.8
CCC(C)(C)NC(=O)C(c1ccc(C)cc1)N(CC1CCCO1)C(=O)CNC(=O)c1cccs1 (stereo not given)	none
COC(=O)CCC(NC(=O)OCc1ccccc1)C(=O)NC(CC(C)C)C(=O)OC (stereo not given)	CYP2C9 inh 68
COc1ccc(CN2C(=O)C(O)(CC(=O)c3ccc4c(c3)OCO4)c3ccccc32)cc1OC (stereo not given)	none
CC(C)CC(=O)N1CCN(S(C)(=O)=O)CC1	none
Cc1cccc(Oc2cc(N)cc([N+](=O)[O-])c2)c1	CYP2C19 inhib 60
CC(=O)N1CCN(C(=O)Cn2c(=O)oc3ccccc32)CC1	none
CCN(CC)C(=O)Cn1nc(C)c2ccccc2c1=O	none
CCn1c(SCC(=O)NCC(=O)Nc2ccc(F)cc2)nnc1-c1cccs1	CYP2C9 inh 93
Cn1c(=O)c2[nH]c(CN3CCN(Cc4ccccc4)CC3)nc2n(C)c1=O	none
CCCc1cc(C(=O)Nc2cccnc2)no1	none
CC(C)(C)c1ccc(C(=O)CCCSC2=C(C#N)C(c3ccco3)C3=C(CCCC3=O)N2)cc1 (stereo not given)	CYP2C9 inh 67
O=C(CCS(=O)(=O)c1ccc(Br)s1)NCc1ccc2c(c1)OCO2	CYP2C9 inh 81
Cc1cc(=O)oc2ccc(OCC(=O)N3CCC(C)CC3)cc12	CYP2C19 inhib 55
CC(C)NC(=O)CSCc1ccccc1Cl	CYP2C19 inhib 66
COc1ccc2cc(CN(CCc3ccccc3)Cc3nnnn3Cc3ccco3)c(=O)[nH]c2c1	CYP2C19 inhib 96, CYP2C9 inh 100
O=C(CCCn1c(=O)[nH]c2ccsc2c1=O)NCc1cccs1	none
COCCOC(=O)c1c(C)oc2ccc(OC(=O)c3ccc4c(c3)OCO4)cc12	CYP2C9 inh 87
O=C(Nc1cccc(F)c1)N1CC=C(c2ccc(Cl)cc2)CC1	CYP2C19 inhib 95.8, CYP2C9 inh 95.7
O=C1NCC(CN(c2ccccc2)c2ccccc2)O1 (stereo not given)	none
O=C(NCCCc1ccccc1)c1ccccc1O	CYP2C19 inhib 97, CYP2C9 inh 90
CC12CCC(c3c(C(=O)Nc4nccs4)nn(-c4ccccc4)c31)C2(C)C (stereo not given)	CYP2C9 inh 74, PLAP act 2
O=C(CCCCn1c(=O)[nH]c2ccccc2c1=O)NCCC1=CCCCC1	none
O=C(/C=C/c1ccco1)NC(=S)Nc1ccc(Cl)cn1	none
COc1ccc(C(=O)CSc2nnc(CNC(=O)c3ccc(OC)cc3)n2C)cc1	none
CC(=O)C1=C(C)NC(SCC(=O)c2ccc(-c3ccccc3)cc2)=C(C#N)C1c1cccnc1 (stereo not given)	CYP2C19 inhib 96, CYP2C9 inh 86
CC(=O)C1=C(O)C(=O)N(CC(=O)O)C1c1ccccc1Cl (stereo not given)	none
CCn1c(CSCc2ccc(F)cc2)nnc1SCC(=O)N1CCN(c2ccccc2)CC1	CYP2C19 inhib 80.3, CYP2C9 inh 58.1
COc1cc(NC(=S)N2CCN(C(c3ccccc3)c3ccccc3)CC2)cc(OC)c1	none
Cc1nnc(SCC(=O)N2CCc3ccccc32)s1	none
CCn1c(CNC(=O)C(C)(C)C)nc2ccccc21	none
CCN1CCc2c(C#N)c(N3CCOCC3)nc(N3CCOCC3)c2C1	none
Cc1[nH]c2ccc(-c3nnc(SCC(=O)NCc4ccco4)n3Cc3ccccc3)cc2c1C	CYP2C9 inh 65.5, PLAP act 2.1
CCCC(=O)Nc1cc(OC)c(NC(=O)NC2CCCCC2)cc1OC	none
Cc1c(NC(=O)CN2CCN(C(c3ccccc3)c3ccccc3)CC2)c(=O)n(-c2ccccc2)n1C	none
COc1ccc(CSc2nnc(Cc3sc(-c4ccccc4)nc3-c3ccccc3)o2)cc1	CYP2C9 inh 67.3
Cc1cc2n(n1)C(c1ccc3c(c1)OCO3)Nc1ccccc1-2 (stereo not given)	CYP2C19 inhib 88.2, CYP2C9 inh 69.9
Cc1ccc(NC(=O)C2CCCN(S(=O)(=O)c3cnc[nH]3)C2)cc1C (stereo not given)	CYP2C19 inhib 90, CYP2C9 inh 86
CCSc1nc2ccccc2n1CCC(=O)O	none
Cc1cc(C=C(C#N)C#N)c(C)n1-c1ccccc1	none
O=C(Nc1ccccc1O)c1ccc(Cl)cc1	none
O=C(CCn1c(=O)c2sccc2n(CC(=O)OCc2ccccc2)c1=O)NCc1ccccc1	CYP2C9 inh 62
Cc1ncsc1C(=O)N1N=C2/C(=C/c3ccccc3)CCCC2C1c1ccccc1 (stereo not given)	CYP2C9 inh 52
CCC(C)N(C(=O)COC(=O)c1[nH]c(C)c(C(C)=O)c1C)C1CCS(=O)(=O)C1 (stereo not given)	none
COc1ccc2cc(CN(CCCN3CCOCC3)Cc3nnnn3C3CCCCC3)c(=O)[nH]c2c1	none
COc1ccc(C(=O)OCCN=C2NS(=O)(=O)c3ccccc32)cc1OC	none
Cc1cc(C)c(NC(=O)C2CC(=O)N(c3ccc4c(c3)OCCO4)C2)c(C)c1 (stereo not given)	none
CN(C)c1ccc(S(=O)(=O)c2ccc(Cl)cc2)cc1	none
CCOc1ccc(C(CCc2ccccc2)NC(=O)c2ccccc2OC)cc1OCC (stereo not given)	CYP2C19 inhib 64, CYP2C9 inh 85
CCC1Oc2ccc(C)cc2N(CC(=O)N2CCN(c3ccc(F)cc3)CC2)C1=O (stereo not given)	none
COc1ccc2c(c1)CC/C(=C\c1ccc(OC)c(Cn3nc(C)cc3C)c1)C2=O	CYP2C19 inhib 87.0
CCOC(=O)N1CCC(Nc2c(Nc3ccc(C)c(C)c3)c(=O)c2=O)CC1	none
CCOC(=O)C1CCN(C(=O)Nc2ccc3snnc3c2)CC1	CYP2C19 inhib 51
O=C(CN1CCN(c2ccc(Cl)cc2)CC1)Nc1cccc(F)c1	CYP2C9 inh 67.0
O=C(OCc1nc2ccccc2c(=O)[nH]1)c1cccs1	CYP2C19 inhib 58, CYP2C9 inh 59
COC(=O)c1ccc(NC(=O)Nc2ccc(F)cc2)cc1	CYP2C9 inh 60.5
COC(=O)Cc1cc(=O)oc2cc(OC)ccc12	none
FC(F)(F)c1nc2nncn2c2c1CCCCC2	none
C#CCn1c(S(=O)(=O)Cc2ccc(OC)cc2)nc(-c2ccccc2)c1-c1ccccc1	CYP2C19 inhib 64.3, CYP2C9 inh 81.5
Cc1cccn2c(/C=N/OCc3cccc(F)c3)c(-c3ccc(Cl)cc3)nc12	none
CC1(C)CC(=O)c2cc(OCC(=O)NCCCN3CCN(c4ccccc4F)CC3)ccc2O1	none
CCOc1ccc(C(=O)N(Cc2ccc(OC)cc2)Cc2cc3cc(OC)ccc3[nH]c2=O)cc1	none
COc1ccc(N(CC(=O)NCCSCc2c(F)cccc2Cl)S(C)(=O)=O)cc1OC	CYP2C9 inh 87
CCc1ccc(NC(=O)Cc2cn(C)c3ccccc23)cc1	CYP2C9 act 2.5
